1 sequence from PMC7862700, “An all-to-all approach to the identification of sequence-specific readers for epigenetic DNA modifications on cytosine” can be followed below.

Holding throughout (assay): DAPPL (digital affinity profiling via proximity ligation, sequencing); 10 mM Tris-HCl pH 7.5, 50 mM NaCl, 1 mM DTT, 4% glycerol, room temperature, 30 min; GST-TFs on glutathione beads, 16-mer random dsDNA library, 0.1% formaldehyde crosslink after washing; high values mean tight binding
One test addresses T1, FEV (Homo sapiens, UniProt Q99581 1-238).
T1 sequence: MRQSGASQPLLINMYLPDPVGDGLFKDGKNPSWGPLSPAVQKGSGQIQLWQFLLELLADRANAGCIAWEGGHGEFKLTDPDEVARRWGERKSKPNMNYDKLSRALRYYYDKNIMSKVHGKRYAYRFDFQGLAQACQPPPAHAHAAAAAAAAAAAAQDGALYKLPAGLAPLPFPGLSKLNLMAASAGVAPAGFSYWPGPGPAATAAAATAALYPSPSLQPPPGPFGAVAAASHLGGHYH
Conditions: protein: recombinant; tags: N-terminal GST; dsDNA, one strand shown. A digest of the protocol:
(§1)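 Binding signal is given per hexamer as its read frequency for a factor divided by its frequency in the tag-only sample. GST-fused human transcription factors were expressed in yeast, captured on glutathione beads, barcoded with DNA and pooled with that sample, then incubated with 200 nmole of a 16-mer random double-stranded DNA library in Tris/NaCl/DTT/glycerol buffer for 30 min at room temperature. The pools were then washed, crosslinked, proximity-ligated, amplified by PCR and sequenced on an Illumina NextSeq500.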

The target of another test is ETV5 (Homo sapiens, UniProt P41161 1-510). The conditions noted are these: protein: recombinant; tags: N-terminal GST; dsDNA, one strand shown. A digest of the protocol: as §1
ETV5, sequence (P41161 whole entry): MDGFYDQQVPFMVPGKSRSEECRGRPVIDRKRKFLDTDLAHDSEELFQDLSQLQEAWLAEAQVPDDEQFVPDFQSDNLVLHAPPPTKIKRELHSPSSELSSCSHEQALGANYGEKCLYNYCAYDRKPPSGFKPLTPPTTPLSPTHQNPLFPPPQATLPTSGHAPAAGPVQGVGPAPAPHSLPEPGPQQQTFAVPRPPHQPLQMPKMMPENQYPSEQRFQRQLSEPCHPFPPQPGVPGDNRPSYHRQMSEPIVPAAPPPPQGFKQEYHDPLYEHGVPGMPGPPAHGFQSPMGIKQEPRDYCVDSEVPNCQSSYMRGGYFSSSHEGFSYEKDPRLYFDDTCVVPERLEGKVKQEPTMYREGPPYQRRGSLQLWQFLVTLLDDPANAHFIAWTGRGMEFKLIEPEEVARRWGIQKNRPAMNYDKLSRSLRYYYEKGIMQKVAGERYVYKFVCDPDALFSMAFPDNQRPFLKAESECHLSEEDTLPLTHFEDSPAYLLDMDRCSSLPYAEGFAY
A further test has as its target HSF1 (Homo sapiens, UniProt Q00613 1-529). Conditions: protein: recombinant; tags: N-terminal GST; chain copies: 3; dsDNA, one strand shown. A digest of the protocol: as §1
The target in the next test is T2, SPIC (Homo sapiens, UniProt Q8N5J4 1-248).
T2 sequence: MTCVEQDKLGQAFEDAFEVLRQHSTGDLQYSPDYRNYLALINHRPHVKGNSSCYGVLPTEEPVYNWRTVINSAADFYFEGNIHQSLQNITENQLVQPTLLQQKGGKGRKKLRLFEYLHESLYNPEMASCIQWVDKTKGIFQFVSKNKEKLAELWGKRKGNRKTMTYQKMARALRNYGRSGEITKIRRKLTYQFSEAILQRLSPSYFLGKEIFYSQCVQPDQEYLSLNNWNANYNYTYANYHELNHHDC
Conditions: protein: recombinant; tags: N-terminal GST; dsDNA, one strand shown. An outline of the steps:
as §1

Another test deals with ELF4 (Homo sapiens, UniProt Q99607 1-663). The conditions noted are these: protein: recombinant; tags: N-terminal GST; dsDNA, one strand shown. A digest of the protocol: as §1
ELF4, sequence (Q99607 whole entry): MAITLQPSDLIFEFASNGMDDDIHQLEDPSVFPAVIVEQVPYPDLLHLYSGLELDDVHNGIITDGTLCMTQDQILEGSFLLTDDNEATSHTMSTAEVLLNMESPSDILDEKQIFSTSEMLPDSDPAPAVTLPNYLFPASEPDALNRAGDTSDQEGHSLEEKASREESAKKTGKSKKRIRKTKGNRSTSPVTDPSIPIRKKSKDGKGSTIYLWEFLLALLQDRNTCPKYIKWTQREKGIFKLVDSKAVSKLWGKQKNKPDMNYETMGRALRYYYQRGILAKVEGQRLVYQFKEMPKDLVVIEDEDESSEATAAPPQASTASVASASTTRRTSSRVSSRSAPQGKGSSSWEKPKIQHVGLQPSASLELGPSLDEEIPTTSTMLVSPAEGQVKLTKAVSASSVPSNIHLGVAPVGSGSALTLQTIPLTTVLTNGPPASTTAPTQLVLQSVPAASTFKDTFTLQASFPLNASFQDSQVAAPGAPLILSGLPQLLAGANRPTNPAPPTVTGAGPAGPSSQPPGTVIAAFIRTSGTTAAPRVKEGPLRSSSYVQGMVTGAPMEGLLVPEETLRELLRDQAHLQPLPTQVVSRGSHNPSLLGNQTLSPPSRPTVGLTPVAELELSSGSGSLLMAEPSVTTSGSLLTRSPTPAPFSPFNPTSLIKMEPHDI
The next test deals with T3, ELK4 (Homo sapiens, UniProt P28324-2 1-405).
T3 sequence: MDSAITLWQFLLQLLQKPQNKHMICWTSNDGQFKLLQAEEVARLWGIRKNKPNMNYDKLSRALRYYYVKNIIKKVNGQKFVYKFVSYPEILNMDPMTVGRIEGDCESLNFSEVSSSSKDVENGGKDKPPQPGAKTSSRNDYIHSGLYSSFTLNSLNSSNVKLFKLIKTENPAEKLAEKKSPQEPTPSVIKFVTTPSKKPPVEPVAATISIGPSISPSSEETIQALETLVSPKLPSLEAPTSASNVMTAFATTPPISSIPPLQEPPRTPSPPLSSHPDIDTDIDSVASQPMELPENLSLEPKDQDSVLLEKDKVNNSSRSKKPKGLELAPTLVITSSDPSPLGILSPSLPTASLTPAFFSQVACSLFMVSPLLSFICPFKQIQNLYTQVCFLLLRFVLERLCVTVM
Conditions: protein: recombinant; tags: N-terminal GST; dsDNA, one strand shown. A digest of the protocol:
as §1

In the next test the target is T4, ETV2 (Homo sapiens, UniProt O00321 1-342).
T4 sequence: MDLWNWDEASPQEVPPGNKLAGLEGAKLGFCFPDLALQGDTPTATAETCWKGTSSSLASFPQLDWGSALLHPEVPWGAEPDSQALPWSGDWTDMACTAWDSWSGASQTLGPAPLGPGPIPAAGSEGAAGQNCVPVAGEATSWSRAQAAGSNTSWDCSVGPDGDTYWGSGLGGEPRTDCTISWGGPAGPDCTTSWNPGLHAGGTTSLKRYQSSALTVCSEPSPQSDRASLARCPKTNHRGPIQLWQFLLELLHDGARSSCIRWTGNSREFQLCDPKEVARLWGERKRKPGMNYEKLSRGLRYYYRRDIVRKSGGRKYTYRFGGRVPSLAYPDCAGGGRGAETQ
Conditions: protein: recombinant; tags: N-terminal GST; dsDNA, one strand shown. An outline of the steps: as §1

The next test deals with T5, ELF3 (Homo sapiens, UniProt P78545 1-371).
T5 sequence: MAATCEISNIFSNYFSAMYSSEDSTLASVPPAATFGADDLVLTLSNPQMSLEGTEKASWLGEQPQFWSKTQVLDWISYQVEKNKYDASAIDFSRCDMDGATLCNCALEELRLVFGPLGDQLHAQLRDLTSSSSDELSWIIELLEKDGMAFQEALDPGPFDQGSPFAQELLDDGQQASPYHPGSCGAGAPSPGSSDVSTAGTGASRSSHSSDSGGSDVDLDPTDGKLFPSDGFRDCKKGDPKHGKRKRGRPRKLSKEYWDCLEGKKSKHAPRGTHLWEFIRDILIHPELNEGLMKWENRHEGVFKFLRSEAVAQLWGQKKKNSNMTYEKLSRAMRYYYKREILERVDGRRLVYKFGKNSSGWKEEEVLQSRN
The conditions noted are these: protein: recombinant; tags: N-terminal GST; dsDNA, one strand shown. An outline of the steps: as §1

Another test addresses CRX (Homo sapiens, UniProt O43186 1-299). Conditions: protein: recombinant; tags: N-terminal GST; dsDNA, one strand shown. An outline of the steps:
as §1

The next test concerns the target ETV1 (Homo sapiens, UniProt P50549 1-477). The conditions noted are these: protein: recombinant; tags: N-terminal GST; dsDNA, one strand shown. A digest of the protocol: as §1
The target of a further test is T6, ERF (Homo sapiens, UniProt P50548 1-548).
T6 sequence: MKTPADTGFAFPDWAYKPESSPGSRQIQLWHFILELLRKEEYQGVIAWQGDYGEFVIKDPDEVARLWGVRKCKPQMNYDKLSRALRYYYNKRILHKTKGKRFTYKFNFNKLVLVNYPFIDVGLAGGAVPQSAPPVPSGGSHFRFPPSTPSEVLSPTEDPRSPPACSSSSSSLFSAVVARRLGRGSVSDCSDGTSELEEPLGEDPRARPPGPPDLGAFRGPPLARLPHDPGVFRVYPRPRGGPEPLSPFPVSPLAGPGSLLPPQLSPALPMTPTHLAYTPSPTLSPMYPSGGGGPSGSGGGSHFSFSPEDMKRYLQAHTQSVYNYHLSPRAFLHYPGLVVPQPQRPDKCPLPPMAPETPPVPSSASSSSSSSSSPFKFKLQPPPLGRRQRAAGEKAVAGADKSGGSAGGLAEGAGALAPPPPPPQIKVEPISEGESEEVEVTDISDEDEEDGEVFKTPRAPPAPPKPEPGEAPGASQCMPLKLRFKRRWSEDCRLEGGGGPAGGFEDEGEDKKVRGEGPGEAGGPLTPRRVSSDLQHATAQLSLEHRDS
Conditions: protein: recombinant; tags: N-terminal GST; dsDNA, one strand shown. A digest of the protocol: as §1

In another test the target is T7, ETV3L (Homo sapiens, UniProt Q6ZN32 1-361).
T7 sequence: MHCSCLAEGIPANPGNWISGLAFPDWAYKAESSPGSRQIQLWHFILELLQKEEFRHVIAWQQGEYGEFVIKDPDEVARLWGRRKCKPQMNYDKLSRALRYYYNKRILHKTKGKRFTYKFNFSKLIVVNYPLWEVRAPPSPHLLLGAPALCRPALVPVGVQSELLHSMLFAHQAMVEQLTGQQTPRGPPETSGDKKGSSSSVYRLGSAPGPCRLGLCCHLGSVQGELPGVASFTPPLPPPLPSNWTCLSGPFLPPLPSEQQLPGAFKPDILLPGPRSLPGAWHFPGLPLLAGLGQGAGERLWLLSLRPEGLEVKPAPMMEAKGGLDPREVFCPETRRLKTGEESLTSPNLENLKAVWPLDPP
Conditions: protein: recombinant; tags: N-terminal GST; dsDNA, one strand shown. A digest of the protocol: as §1

The next test has as its target T8, ETS2 (Homo sapiens, UniProt P15036 1-469).
T8 sequence: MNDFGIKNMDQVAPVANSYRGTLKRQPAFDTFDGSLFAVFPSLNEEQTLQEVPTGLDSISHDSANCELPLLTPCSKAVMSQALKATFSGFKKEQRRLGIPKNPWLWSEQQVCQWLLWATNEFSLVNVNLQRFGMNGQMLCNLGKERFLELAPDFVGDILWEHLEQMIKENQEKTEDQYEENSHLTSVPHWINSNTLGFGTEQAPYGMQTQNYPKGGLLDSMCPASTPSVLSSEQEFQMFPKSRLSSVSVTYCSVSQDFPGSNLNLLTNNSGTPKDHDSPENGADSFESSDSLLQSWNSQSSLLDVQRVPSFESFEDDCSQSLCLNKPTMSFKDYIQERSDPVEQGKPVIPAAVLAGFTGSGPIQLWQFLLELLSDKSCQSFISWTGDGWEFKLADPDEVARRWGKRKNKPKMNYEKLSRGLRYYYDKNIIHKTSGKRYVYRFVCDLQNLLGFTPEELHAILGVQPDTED
Conditions: protein: recombinant; tags: N-terminal GST; dsDNA, one strand shown. An outline of the steps:
as §1

The target in a further test is T9, SPDEF (Homo sapiens, UniProt O95238 1-335).
T9 sequence: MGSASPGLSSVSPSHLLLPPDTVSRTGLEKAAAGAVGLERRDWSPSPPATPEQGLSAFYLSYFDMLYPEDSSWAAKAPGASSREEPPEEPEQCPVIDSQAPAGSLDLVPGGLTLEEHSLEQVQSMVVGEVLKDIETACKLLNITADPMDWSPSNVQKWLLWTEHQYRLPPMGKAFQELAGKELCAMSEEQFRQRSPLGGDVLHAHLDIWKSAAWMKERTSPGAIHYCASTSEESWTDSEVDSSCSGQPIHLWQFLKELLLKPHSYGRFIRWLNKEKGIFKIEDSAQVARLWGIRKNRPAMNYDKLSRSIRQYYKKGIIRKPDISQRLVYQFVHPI
Conditions: protein: recombinant; tags: N-terminal GST; dsDNA, one strand shown. An outline of the steps: as §1

The target in a further test is T10, ETV7 (Homo sapiens, UniProt Q9Y603 1-341).
T10 sequence: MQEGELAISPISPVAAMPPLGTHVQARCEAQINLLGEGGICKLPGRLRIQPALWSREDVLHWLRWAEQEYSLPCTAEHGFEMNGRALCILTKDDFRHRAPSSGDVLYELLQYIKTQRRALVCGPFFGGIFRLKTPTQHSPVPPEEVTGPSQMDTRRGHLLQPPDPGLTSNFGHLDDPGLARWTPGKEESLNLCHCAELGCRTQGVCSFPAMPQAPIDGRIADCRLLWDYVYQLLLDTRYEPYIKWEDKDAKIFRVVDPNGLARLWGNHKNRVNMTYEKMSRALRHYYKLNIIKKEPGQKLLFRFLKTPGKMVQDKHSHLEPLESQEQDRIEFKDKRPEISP
The conditions noted are these: protein: recombinant; tags: N-terminal GST; dsDNA, one strand shown. A digest of the protocol: as §1

Another test deals with T11, ELF5 (Homo sapiens, UniProt Q9UKW6-2 1-255).
T11 sequence: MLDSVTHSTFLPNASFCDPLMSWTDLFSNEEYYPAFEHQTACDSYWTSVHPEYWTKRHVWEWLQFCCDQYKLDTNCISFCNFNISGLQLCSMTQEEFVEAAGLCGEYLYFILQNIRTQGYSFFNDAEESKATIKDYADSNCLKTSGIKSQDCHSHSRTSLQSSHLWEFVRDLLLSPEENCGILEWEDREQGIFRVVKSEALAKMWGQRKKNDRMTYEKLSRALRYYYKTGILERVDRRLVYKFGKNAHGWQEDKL
Conditions: protein: recombinant; tags: N-terminal GST; dsDNA, one strand shown. An outline of the steps: as §1

The target in a further test is T12, ETV3 (Homo sapiens, UniProt P41162-2 1-143).
T12 sequence: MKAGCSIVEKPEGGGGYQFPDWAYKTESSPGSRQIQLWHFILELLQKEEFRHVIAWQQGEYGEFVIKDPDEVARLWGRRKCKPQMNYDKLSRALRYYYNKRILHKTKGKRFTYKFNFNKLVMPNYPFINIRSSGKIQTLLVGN
The conditions noted are these: protein: recombinant; tags: N-terminal GST; dsDNA, one strand shown. A digest of the protocol: as §1

Another test addresses ETV6 (Homo sapiens, UniProt P41212 1-452). The conditions noted are these: protein: recombinant; tags: N-terminal GST; dsDNA, one strand shown. A digest of the protocol: as §1

HSF1, sequence (Q00613 whole entry): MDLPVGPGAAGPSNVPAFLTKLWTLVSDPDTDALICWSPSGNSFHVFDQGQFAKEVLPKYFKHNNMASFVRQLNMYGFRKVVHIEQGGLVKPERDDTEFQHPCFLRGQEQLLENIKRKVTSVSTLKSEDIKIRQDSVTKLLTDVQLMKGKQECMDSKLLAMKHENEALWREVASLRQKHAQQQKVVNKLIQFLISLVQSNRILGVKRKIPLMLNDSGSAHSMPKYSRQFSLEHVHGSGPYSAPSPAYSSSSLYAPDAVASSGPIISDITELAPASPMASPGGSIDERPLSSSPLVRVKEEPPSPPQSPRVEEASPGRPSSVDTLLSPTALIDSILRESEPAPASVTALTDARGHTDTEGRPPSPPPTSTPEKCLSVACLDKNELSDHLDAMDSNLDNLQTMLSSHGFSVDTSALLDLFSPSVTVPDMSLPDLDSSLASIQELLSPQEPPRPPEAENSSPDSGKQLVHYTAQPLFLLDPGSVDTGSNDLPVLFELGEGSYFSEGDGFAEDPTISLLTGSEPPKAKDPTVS
ETV6, sequence (P41212 whole entry): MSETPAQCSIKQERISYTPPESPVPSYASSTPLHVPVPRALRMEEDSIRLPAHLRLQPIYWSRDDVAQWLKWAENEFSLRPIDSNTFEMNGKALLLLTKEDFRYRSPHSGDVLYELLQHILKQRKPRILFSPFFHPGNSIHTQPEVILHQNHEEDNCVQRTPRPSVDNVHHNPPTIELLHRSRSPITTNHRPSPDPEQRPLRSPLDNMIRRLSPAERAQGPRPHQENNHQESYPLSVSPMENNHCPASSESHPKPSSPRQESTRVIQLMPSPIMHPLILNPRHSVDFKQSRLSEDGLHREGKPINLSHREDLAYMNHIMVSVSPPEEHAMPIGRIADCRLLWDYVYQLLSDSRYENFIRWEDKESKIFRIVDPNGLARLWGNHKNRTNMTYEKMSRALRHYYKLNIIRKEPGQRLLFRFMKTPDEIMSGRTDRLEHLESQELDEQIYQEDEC
ETV1, sequence (P50549 whole entry): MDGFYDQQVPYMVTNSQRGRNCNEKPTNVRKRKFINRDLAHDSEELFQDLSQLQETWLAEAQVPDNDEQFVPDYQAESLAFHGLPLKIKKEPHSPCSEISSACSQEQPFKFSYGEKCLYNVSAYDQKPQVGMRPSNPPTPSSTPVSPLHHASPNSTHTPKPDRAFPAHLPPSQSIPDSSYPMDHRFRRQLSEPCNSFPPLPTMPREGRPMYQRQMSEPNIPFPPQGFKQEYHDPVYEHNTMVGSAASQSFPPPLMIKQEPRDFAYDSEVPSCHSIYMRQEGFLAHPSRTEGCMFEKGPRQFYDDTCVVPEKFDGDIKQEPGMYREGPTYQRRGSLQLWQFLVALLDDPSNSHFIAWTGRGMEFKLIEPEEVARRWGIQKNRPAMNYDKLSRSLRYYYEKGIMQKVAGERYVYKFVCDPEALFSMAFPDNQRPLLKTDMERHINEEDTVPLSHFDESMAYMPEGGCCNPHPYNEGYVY
CRX, sequence (O43186 whole entry): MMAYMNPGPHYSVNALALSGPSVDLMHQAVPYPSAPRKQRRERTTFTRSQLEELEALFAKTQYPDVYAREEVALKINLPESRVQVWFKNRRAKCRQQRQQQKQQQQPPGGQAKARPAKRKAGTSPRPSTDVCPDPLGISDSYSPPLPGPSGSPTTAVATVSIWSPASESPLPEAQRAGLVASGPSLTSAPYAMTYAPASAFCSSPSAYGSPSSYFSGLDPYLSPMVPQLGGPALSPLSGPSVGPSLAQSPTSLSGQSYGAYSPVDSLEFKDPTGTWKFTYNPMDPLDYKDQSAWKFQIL

Regarding AACCCG, the binding signal in the test with FEV is 1.44 fold enrichment (6-mer frequency, TF over GST control); with ETV5 it was 1.51 fold enrichment (6-mer frequency, TF over GST control); in the test with HSF1 it was 1.07 fold enrichment (6-mer frequency, TF over GST control); with SPIC, 1.47 fold enrichment (6-mer frequency, TF over GST control); with ELF4, 1.51 fold enrichment (6-mer frequency, TF over GST control); with ELK4, 1.26 fold enrichment (6-mer frequency, TF over GST control). For the same sequence, the binding signal in the test with ETV2 is 1.47 fold enrichment (6-mer frequency, TF over GST control); in the test with ELF3, 1.6 fold enrichment (6-mer frequency, TF over GST control); in the test with CRX, 1.2 fold enrichment (6-mer frequency, TF over GST control); with ETV1, 1.58 fold enrichment (6-mer frequency, TF over GST control); in the test with ERF, 1.42 fold enrichment (6-mer frequency, TF over GST control); with ETV3L it was 1.34 fold enrichment (6-mer frequency, TF over GST control). The binding signal in the test with ETS2 is 1.45 fold enrichment (6-mer frequency, TF over GST control); with SPDEF it was 1.63 fold enrichment (6-mer frequency, TF over GST control); in the test with ETV7, 1.47 fold enrichment (6-mer frequency, TF over GST control); with ELF5 it was 1.52 fold enrichment (6-mer frequency, TF over GST control); in the test with ETV3, 1.57 fold enrichment (6-mer frequency, TF over GST control); in the test with ETV6, 1.5 fold enrichment (6-mer frequency, TF over GST control).
